In experiment [1] the test system is (+)-isopinocamphone A-neuron OSN class. As to the kind of experiment: net action potential response of A-neuron (blank-subtracted) (spikes/s (Hz)); higher = stronger excitation. The settings on record: 10 µg on filter paper; neuron: A neuron (large spike amplitude). A digest of the protocol: (§1)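 Spikes were counted in AutoSpike for the large-amplitude A-neuron or the small-amplitude B-neuron, using 0.5 s windows across 1–4 sensilla. Responses were reported as spikes/s after subtraction of the pre-stimulus count and of the blank, averaged across sensilla. The recordings came from one fixed antenna of live lab-reared adult Ips typographus via tungsten electrodes under a humidified, charcoal-filtered airstream of 1.8 L/min, with each compound given as 10 μg in paraffin oil on filter paper in a pipette, pulsed for 0.5 s at 0.3 L/min.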

The subject of experiment [2] is (+)-trans-4-thujanol A-neuron OSN class. The experiment is described as above. Particulars: 10 µg on filter paper; neuron: A neuron (large spike amplitude). In a few lines: as §1
Experiment [3] relates to (5S,7S)-trans-conophthorin A-neuron OSN class. The experiment is described as above. Particulars: 10 µg on filter paper; neuron: A neuron (large spike amplitude). In a few lines: as §1
The subject of experiment [4] is myrcene A-neuron OSN class. The description is as above. The settings on record: 10 µg on filter paper; neuron: A neuron (large spike amplitude). A digest of the protocol: as §1
The subject of experiment [5] is p-cymene A-neuron OSN class. The experiment is described as above. Particulars: 10 µg on filter paper; neuron: A neuron (large spike amplitude). In a few lines: as §1
Experiment [6] concerns lanierone-responsive B-neuron OSN class (ItypOR36). The experiment in a line: net action potential response of lanierone B-neuron (blank-subtracted) (spikes/s (Hz)); higher = stronger excitation. The settings on record: 10 µg on filter paper, neuron: B neuron (small spike amplitude). In a few lines: as §1
For experiment [7], the system named is ipsdienol A-neuron OSN class. The experiment in a line: net action potential response of A-neuron (blank-subtracted) (spikes/s (Hz)); higher = stronger excitation. The settings on record: 10 µg on filter paper; neuron: A neuron (large spike amplitude). A digest of the protocol: as §1
The mark [8] stands for this setting: co-localized A-neuron class: (4S)-cis-verbenol.
Where [9] appears, read: co-localized A-neuron class: (5S,7S)-trans-conophthorin.
The mark [10] stands for this setting: co-localized A-neuron class: (+)-isopinocamphone.
Setting [11] is: co-localized A-neuron class: (+)-trans-4-thujanol.
Where [12] appears, read: co-localized A-neuron class: ipsdienol.
The mark [13] stands for this setting: co-localized A-neuron class: myrcene.
[14] abbreviates: co-localized A-neuron class: p-cymene.

Molecules are shown by their SMILES. ± gives the standard deviation of the averaged measurements.

On to `CC(C)=CCC/C(C)=C/C=O` [Citral (E/Z mix)], for which the “net action potential response” value in experiment [1] was 0.667 ± 5; in experiment [2], 0.5 ± 1.9; in experiment [3] it was 2 ± 7.2; in experiment [4] it was 2; in experiment [5] it was -2 ± 2; in experiment [6] (setting [8]), -1.33 ± 4.6. The “net action potential response” value in experiment [6] (setting [9]) was -3.33 ± 4.2; in experiment [6] (setting [10]), 1.33 ± 4.2; in experiment [6] (setting [11]) it was 2 ± 8.2; in experiment [6] (setting [12]), -5.33 ± 7.6; in experiment [6] (setting [13]) it was 0; in experiment [6] (setting [14]), -0.667 ± 4.2.

As to `COc1ccc(C)cc1OC` [3,4-Dimethoxytoluene], the “net action potential response” value in experiment [1] worked out at 0.667 ± 3.1; in experiment [2], 1.5 ± 3.8; in experiment [3], 2.67 ± 6.4; in experiment [7], 0.667 ± 1.1; in experiment [4], 4; in experiment [5] it was 1.33 ± 1.1.

On to `CC/C=C\CCO`, for which the “net action potential response” value is 10.7 ± 27 in experiment [1]; 74.5 ± 42 in experiment [2]; -2 ± 4 in experiment [3]; 0 ± 2 in experiment [7]; 6 in experiment [4]; 0 ± 4 in experiment [5].

On to `CC/C=C/CCO`, for which the “net action potential response” value in experiment [1] is 8.67 ± 14; in experiment [2], 27.5 ± 23; in experiment [3], -2 ± 2; in experiment [4], -4; in experiment [5] it was 0.667 ± 3.1; in experiment [6] (setting [8]), 2 ± 4. The “net action potential response” value was -5.33 ± 6.1 in experiment [6] (setting [9]); -2 ± 5.3 in experiment [6] (setting [10]); -0.5 ± 6.6 in experiment [6] (setting [11]); 0 ± 4 in experiment [6] (setting [12]); -2 in experiment [6] (setting [13]); -0.667 ± 3.1 in experiment [6] (setting [14]).

For the compound `CC12CCC(CC1=O)C2(C)C` (racemic) [(±)-Camphor], the “net action potential response” value in experiment [1] was 125 ± 40; in experiment [2] it was 2 ± 5.7; in experiment [3] it was 5.33 ± 7; in experiment [4], -6; in experiment [5], 6.67 ± 16; in experiment [6] (setting [8]) it was -2.67 ± 3.1. The “net action potential response” value in experiment [6] (setting [9]) is 0; in experiment [6] (setting [10]), -6.67 ± 2.3; in experiment [6] (setting [11]), -1.5 ± 1; in experiment [6] (setting [12]), -2.67 ± 6.1; in experiment [6] (setting [13]), -2; in experiment [6] (setting [14]), 1 ± 1.4.

Take `CC(=O)OCCc1ccccc1` [2-Phenethyl acetate]: the “net action potential response” value is 0.667 ± 3.1 in experiment [1]; 2.5 ± 4.1 in experiment [2]; 2 ± 2 in experiment [3]; 8 in experiment [4]; -1.33 ± 4.6 in experiment [5].

`C=Cc1ccc(OC)cc1` [4-Vinyl anisole]: the “net action potential response” value in experiment [1] was -0.667 ± 4.2; in experiment [2], 1.5 ± 3.4; in experiment [3], -1.33 ± 3.1; in experiment [4] it was -2; in experiment [5], 15.3 ± 14.

`CC1(C)C2CC=C(CO)C1C2` (racemic) [(±)-Myrtenol]: the “net action potential response” value in experiment [1] was 1.33 ± 5; in experiment [2], 1.5 ± 2.5; in experiment [3] it was -1 ± 3.5; in experiment [4] it was 2; in experiment [5] it was 1.33 ± 3.1.

`CC(=O)OCc1ccccc1` [Benzyl acetate]: the “net action potential response” value in experiment [1] was 4 ± 3.5; in experiment [2], 0 ± 2.8; in experiment [3], 1.33 ± 4.2; in experiment [4], -4; in experiment [5], 0 ± 4; in experiment [6] (setting [8]) it was 2.67 ± 6.4. In addition, the “net action potential response” value in experiment [6] (setting [9]) is 2 ± 5.3; in experiment [6] (setting [10]), 3.33 ± 6.1; in experiment [6] (setting [11]) it was -0.5 ± 1.9; in experiment [6] (setting [12]), -6.67 ± 3.1; in experiment [6] (setting [13]), 0; in experiment [6] (setting [14]) it was 0.667 ± 4.2.

With `CCCCCCO` [1-Hexanol], the “net action potential response” value worked out at 18.7 ± 22 in experiment [1]; 7 ± 5 in experiment [2]; 6 ± 18 in experiment [3]; 4 in experiment [4]; 5.33 ± 1.1 in experiment [5].

For the compound `CCC/C=C/CO`, the “net action potential response” value was -1.33 ± 4.2 in experiment [1]; 0 ± 1.6 in experiment [2]; -0.667 ± 6.4 in experiment [3]; -2 in experiment [4]; 1.33 ± 1.1 in experiment [5]; 0.667 ± 6.4 in experiment [6] (setting [8]). Also, the “net action potential response” value is 4.67 ± 3.1 in experiment [6] (setting [9]); -0.667 ± 6.1 in experiment [6] (setting [10]); 4 ± 2.8 in experiment [6] (setting [11]); 2 ± 5.3 in experiment [6] (setting [12]); 2 in experiment [6] (setting [13]); 2 ± 2.8 in experiment [6] (setting [14]).

As to `C=C1CCC2(C(C)C)CC12` (racemic) [(±)-Sabinene], the “net action potential response” value in experiment [1] stood at 0.667 ± 3.1; in experiment [2], 6.5 ± 5.5; in experiment [3] it was 0.667 ± 3.1; in experiment [4], 34; in experiment [5], 1.33 ± 6.4.

Regarding `CC1=CC(C)(C)C=C(O)C1=O` [Lanierone], the “net action potential response” value in experiment [1] is 46.7 ± 9.2; in experiment [2], -1.5 ± 1.9; in experiment [3], -1.5 ± 7; in experiment [4] it was 0; in experiment [5], 1.33 ± 1.1; in experiment [6] (setting [8]) it was 135 ± 24. The “net action potential response” value came out at 141 ± 31 in experiment [6] (setting [9]); 160 ± 24 in experiment [6] (setting [10]); 155 ± 24 in experiment [6] (setting [11]); 121 ± 13 in experiment [6] (setting [12]); 144 in experiment [6] (setting [13]); 151 ± 12 in experiment [6] (setting [14]).

With `CC(=O)CC/C=C(\C)CCC=C(C)C` [Geranylacetone], the “net action potential response” value is 2 ± 2 in experiment [1]; 1 ± 4.8 in experiment [2]; 4.67 ± 7 in experiment [3]; -2 in experiment [4]; 3 ± 4.2 in experiment [5].

Take `CCc1ccc(O)c(OC)c1` [4-Ethylguaiacol]: the “net action potential response” value in experiment [1] was -1.33 ± 2.3; in experiment [2], 1 ± 1.1; in experiment [3], 3.33 ± 4.2; in experiment [4], 4; in experiment [5], 0.667 ± 2.3.

On to `C=CC(O)CCCCC` (racemic) [(±)-1-Octen-3-ol], for which the “net action potential response” value was -4.67 ± 1.1 in experiment [1]; 33 ± 24 in experiment [2]; 1.5 ± 2.5 in experiment [3]; 2 in experiment [4]; 1.33 ± 1.1 in experiment [5].

Consider `C=C(C)C1CC=C(C)C(=O)C1` (racemic) [(±)-Carvone], for which the “net action potential response” value in experiment [1] is -1.33 ± 1.1; in experiment [2], 1 ± 2.6; in experiment [3], 1 ± 3.5; in experiment [4], 0; in experiment [5] it was 30 ± 22.
